# In all, about 69,000 compounds went through this assay and about 8,600 (12%) showed an effect of 50% or more. This excerpt belongs to a sample that is enriched for strong results.
# System: Plasmodium berghei
# Assay: Screen against P. berghei liver stage (PbLuc), transformed with Luciferase, at 10uM
# Assay type: functional, HepG2
# Details: tested at 10 uM
row,SMILES,INHIBITION [%]
1,Cc1[nH]c2c(C)ccc(C)c2c1CC(=O)NCCCNc1cccnc1,36.7
2,O=C(Nc1ccccc1)N1C[C@@H]2C[C@H](C(=O)N3CCCC3)[C@H](C1)O2,-13.2
3,CN(C)CCNC(=O)c1nc2c(o1)CN(C(=O)c1cccnc1)C2,-75.3
4,CC(=O)c1ccc(OCC(C)O)cc1O (centres undefined),47.1
5,C1CCN(CCO[C@@H]2CC[C@H]3[C@H]2OCCN3CC2CCOCC2)C1,34.4
6,CSc1ncccc1C(=O)N1C[C@@H]2CC[C@H]1CN(c1cnccn1)C2,0.139
7,O=C(CC1CCCCC1)NC1CCCCNC1=O (centres undefined),-65.3
8,CC(c1ccncc1)n1cc2nc(N(C)C)[nH]cc-2c1=O (centres undefined),-27.5
9,O=C1CN(C(=O)c2cc3ccc(Br)cc3[nH]2)CCN1,-56.7
10,c1cnc(-c2nc(CN3CCOC(Cn4cncn4)C3)cs2)nc1 (centres undefined),88.1
11,O=C(CCn1cnc2ccccc21)N1CCN2CCCCC2C1 (centres undefined),40.1
12,Cc1cnn(CC2CN(Cc3nnc(C(C)C)o3)CCO2)c1 (centres undefined),30.6
13,COc1cc(N2CCC[C@]3(C(=O)O)CN(C(C)C)C[C@@H]3C2)ncn1,26.5
14,CCN(CCO)C[C@@H]1CN(c2nc(C)cc(C)n2)C[C@@H]1CO,54.6
15,Cc1cnn(CC2CN(Cc3nc(-c4ccccn4)no3)CCO2)c1 (centres undefined),21.6
16,CN1CCCN(c2ccc(F)cc2CNC(=O)c2cccnc2)CC1,-12.2
17,Cc1noc(CN2CCCC2c2noc(C3CC3)n2)n1 (centres undefined),38.5
18,c1cc(CN2C[C@@H]3OCCN(CC4CCCO4)[C@@H]3C2)cs1 (some centres undefined),46.2
19,CS(=O)(=O)N1CCN(Cc2csc(-c3ncccn3)n2)CC1,56.8
20,O=C(c1ccc[nH]1)N1CCN(Cc2ccncc2)c2ncccc2C1,23.3
21,CC(C)Cc1noc(CN2CCCC2c2noc(C3CC3)n2)n1 (centres undefined),-31.5
22,c1ccc(COC[C@]23COC[C@H]2CN(c2ncccn2)C3)nc1,53
23,COc1nn(C)c2c1CCCN(C(=O)c1cccn1C)C2,8.67
24,COCC(C)NC(=O)CN1CCC(C)CC1 (centres undefined),18.4
25,Cc1c(CNCc2nn(-c3ccccc3)c3c2CCC3)cc(C#N)n1C,63.6
26,COCCN1C[C@@H]2CC[C@H]1CN(CC(=O)Nc1ccn(C)n1)C2,21.2
27,CN1CCCN(c2nccc(-c3c[nH]nc3-c3ccncc3)n2)CC1,42.6
28,O=C(c1cccn1Cc1cccs1)N1CCC(C(=O)N2CCCC2)CC1,11.6
29,O=C(NCCc1c[nH]cn1)c1ccccc1C1CCNC1 (centres undefined),24.4
